CYP2C19 activ – activators of human cytochrome P450 2C19 | AID 1025 | 96,000 tested, under 10 active | P33261 | activation factor at 5 µM | recombinant CYP2C19, luciferin-H EGE luminescence; active compounds read high; 0 = fully inhibited enzyme, 1 = untreated enzyme;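 active means activation factor of at least 2 at 5 µM in the primary screen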
Target sequence (P33261 whole entry, looked up): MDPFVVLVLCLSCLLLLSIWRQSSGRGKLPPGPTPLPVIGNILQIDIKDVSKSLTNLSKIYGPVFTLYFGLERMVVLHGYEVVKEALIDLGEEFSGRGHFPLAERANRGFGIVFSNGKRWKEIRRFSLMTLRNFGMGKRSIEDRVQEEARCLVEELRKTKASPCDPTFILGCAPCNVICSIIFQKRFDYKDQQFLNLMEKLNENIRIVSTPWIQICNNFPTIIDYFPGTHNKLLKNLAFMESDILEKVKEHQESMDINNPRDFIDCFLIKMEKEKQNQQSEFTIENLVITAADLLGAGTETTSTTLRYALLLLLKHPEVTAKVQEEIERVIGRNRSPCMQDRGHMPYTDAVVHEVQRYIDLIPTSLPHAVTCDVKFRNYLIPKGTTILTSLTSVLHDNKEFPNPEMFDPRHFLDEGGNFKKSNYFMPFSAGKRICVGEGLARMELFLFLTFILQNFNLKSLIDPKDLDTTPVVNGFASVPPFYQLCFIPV
CYP2C19 inh – blocks human cytochrome P450 2C19; CYP2C19 Supersomes, luciferin-H EGE luminescence, 30 min; inhibition, % at 5 µM; actives 21% (n = 96,000);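 active means CYP2C19 inhibition above a set limit at 5 µM in the primary screen, cut at about 50% in these data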
PostGolgi ctrl – growth of the yeast control strain, post-Golgi counter-screen; actives 5% (n = 98,000); inhibition, % at 10 µM; efflux-deficient yeast background strain, growth absorbance A615, 16 h
CYP2C9 act – increases human cytochrome P450 2C9 activity. activation factor at 5 µM. recombinant CYP2C9, luciferin-H conversion, luminescence; active compounds read high; factor 1 = untreated enzyme, 0 = blocked. actives 1.4% (n = 96,000). AID 1024. P11712;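 active means activation factor of 2 or more for CYP2C9 at a 5 µM dose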
CYP2C9 inh – inhibitors of human CYP2C9; P11712; AID 777; actives 20% (n = 96,000); inhibition, % at 5 µM; CYP2C9 Supersomes, luciferin-H conversion, luminescence;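 active means blocking of liver enzyme CYP2C9 beyond about 50% at 5 µM, limit read from the data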
PostGolgi yeast – growth inhibition of a yeast mutant, post-Golgi transport screen; actives 0.9% (n = 98,000); AID 739; inhibition, % at 10 µM; post-Golgi transport phenotypic cell assay;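 further: yeast cells grown in 1536-well plates; yeast grown about 18 h at 30C before absorbance read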
Of the large screens only hits and unclear results are named; the others gave an inactive call. Rows were chosen to be rich in hits. Some 32% of all compounds tested hit in one or more screens of this group. Unless noted, no stated cut-off is given here; in the data, active means inhibition above about 30%; inactive means the rest.

Cn1c2c(c3ccccc31)CC/C2=N\O	CYP2C19 inh 79
Cc1ccc(NC(=O)C(c2ccc(Cl)cc2)N2CCCCC2)cc1 (stereo not given)	none
COC(=O)c1ccc(C)c(NS(=O)(=O)c2ccc(NC(C)=O)cc2)c1	CYP2C19 inh 76.0, CYP2C9 inh 95.8
CCCCN1C(=O)C(O)(CC(=O)c2ccco2)c2cc(Br)ccc21 (stereo not given)	CYP2C19 inh 67
COc1ccc(CC(=O)N2CC(=O)N(CCc3ccccc3)C(=O)C2)cc1	none
COc1cc(OC)cc(-n2nnnc2SCC(=O)NCc2ccc3c(c2)OCO3)c1	CYP2C19 inh 53
CCc1ccc(-c2cc(C(=O)Nc3c(C)n(C)n(-c4ccccc4)c3=O)c3ccccc3n2)s1	CYP2C19 inh 51
Cc1ccc(N2CC(C(=O)Nc3nnc(C)s3)CC2=O)cc1 (stereo not given)	none
COCCCNC(=O)CCNS(=O)(=O)c1ccc(C)cc1	none
O=C(CCC1CCCCC1)Nc1ccccc1-c1ccccc1	none
CCN(CC)CCCN1C(=O)C(=O)/C(=C(/O)c2ccc(OC)c(Cl)c2)C1c1ccco1 (stereo not given)	none (no result: PostGolgi ctrl, PostGolgi yeast)
CCOc1ccc(C(=O)Nn2cnnc2)cc1	CYP2C19 inh 73.7, CYP2C9 inh 76.2
CSc1ccc(S(=O)(=O)Nc2ccc(NC(C)=O)cc2)cc1	CYP2C19 inh 100, CYP2C9 inh 94
COc1ccc(CN2CCN(C(=O)c3cccs3)CC2)c(OC)c1OC	none
Cc1cc(C)n2nc(SCC(=O)Nc3c(C)n(C)n(-c4ccccc4)c3=O)nc2n1	none
CCn1c(-c2ccc(C)cc2)n[nH]c1=S	none
Cc1ccc(-c2noc(-c3ccccc3C(=O)N3CCOCC3)n2)cc1	none
CN(C)CCCNC(=O)CCC1CCCCC1	none
COc1ccc(CN=Cc2c(C(F)(F)F)[nH][nH]c2=O)cc1	none
CC(C)NC(=O)CN(Cc1ccccc1)S(=O)(=O)c1ccccc1	none
COCCNS(=O)(=O)c1cc(-c2nn(C)c(=O)c3ccccc23)ccc1C	CYP2C19 inh 57, CYP2C9 inh 70
COc1ccccc1N1CCN(C(=O)CN(c2cc(C)cc(C)c2)S(C)(=O)=O)CC1	none
Cc1ccc(Cl)cc1N1CCN(S(=O)(=O)c2cccc(S(=O)(=O)N3CCCC3)c2)CC1	CYP2C19 inh 64, CYP2C9 inh 87
CCOc1ccc(-c2cc(C(=O)O)c3ccccc3n2)cc1	CYP2C9 inh 57
COc1ccc(CCC(=O)Nc2ccc(Br)cn2)cc1	CYP2C19 inh 81.0
S=C1N(c2ccccc2)C(c2cccc3ccccc23)N2CCCN12 (stereo not given)	none
O=S(=O)(c1ccc(F)cc1)N1CCn2c(nc3ccccc32)C1	none
CCOC(=O)C1CCN(CC(O)COc2ccc(C(C)(C)CC)cc2)CC1 (stereo not given)	PostGolgi ctrl 79, PostGolgi yeast 87
Cc1c(C(=O)NC(C)C)sc2ncn(CC(=O)N3CCC(C)CC3)c(=O)c12	CYP2C9 inh 63
CCOc1ccc(C(=O)CN2CCN(S(=O)(=O)c3ccc(Cl)cc3)CC2)cc1	CYP2C19 inh 58, PostGolgi ctrl 32
Cc1ccc(C2C(C#N)=C(N)SC(N)=C2C#N)cc1	PostGolgi ctrl 39.6
CCCC(NC(=O)CNC(=O)C(C)(C)C)C(=O)O (stereo not given)	none
O=C(NCCc1ccc(Cl)cc1)Nc1cccc(Cl)c1	PostGolgi ctrl 34.1
O=c1[nH]cnc2scc(-c3ccc(F)cc3)c12	none
COCCNC(=O)CS(=O)(=O)Cc1nc(-c2ccc(C)cc2)oc1C	none
COc1ccccc1C1CC(c2ccc(Cl)cc2Cl)Nc2nc(N)nn21 (stereo not given)	CYP2C19 inh 83.2
Cc1ccc(NC(=O)CSc2ncc(-c3ccccc3)n2C(=O)c2ccccc2)cc1	CYP2C19 inh 69.3, CYP2C9 inh 58.7
COC(=O)C1=C(N)Oc2cc(C)n(C)c(=O)c2C1c1ccc(Cl)c(Cl)c1 (stereo not given)	PostGolgi ctrl 46
Cc1ccc(S(=O)(=O)N(C)CC(=O)NC2CC(C)(C)NC(C)(C)C2)cc1	none
COC(=O)CNC(=O)CSc1nnc(-c2ccc(OC)cc2)n1CC(C)C	none
Cc1cccc(NC(=O)CCn2nc(C)cc2C)c1	CYP2C19 inh 71.3, CYP2C9 act 2.6
COc1cc(C(c2c(C)[nH][nH]c2=O)c2c(C)[nH][nH]c2=O)ccc1OS(=O)(=O)c1ccc(C)cc1	CYP2C19 inh 85, CYP2C9 inh 66
Cc1ccc(C23CC4CC(CC(C(=O)N5CCOCC5)(C4)C2)C3)cc1	CYP2C19 inh 76, CYP2C9 inh 57
Cc1cc(NC(=O)CCS(=O)(=O)c2nc(-c3ccccc3)cc(C(F)(F)F)n2)no1	none (no result: PostGolgi ctrl, PostGolgi yeast)
COc1ncnc2sc(-c3ccccc3)cc12	CYP2C19 inh 76.5
Cc1nc(N)sc1-c1csc(Nc2ccccn2)n1	CYP2C9 inh 61
O=C(CSc1ncn[nH]1)Nc1nc(-c2ccccc2)cs1	CYP2C19 inh 63.9
CCCCn1c(=O)n(CC(=O)Nc2ccc(OC)c(Cl)c2)c(=O)c2c1nc(CO)n2CCC	CYP2C19 inh 79, CYP2C9 inh 90
CC1(C(=O)NC2CCCC2)CCC(=O)N1CCC1=CCCCC1 (stereo not given)	none
Cc1ccc(S(=O)(=O)c2cc(C#N)c(=O)[nH]c2N)cc1	none
Cc1cc(Cl)ccc1OCC(=O)Nc1nc(-c2cccs2)cs1	CYP2C9 inh 55.6
COc1cc(S(=O)(=O)NC2CCCC2)ccc1F	CYP2C19 inh 90
CC(C)=CC(=O)Nc1nnc(-c2cccnc2)s1	CYP2C19 inh 87
COc1ccc(C2C(C(=O)Nc3cccnc3)=C(C)Nc3nc(-c4ccco4)nn32)cc1 (stereo not given)	none
O=C(CN1C(=O)c2ccccc2C1=O)NCC1CCCO1 (stereo not given)	none
CCOC(=O)C1CCCN(c2c(Nc3cccc(C)c3)c(=O)c2=O)C1 (stereo not given)	CYP2C9 inh 52
CCN1CCCC1CNC(=O)c1csc2c1CCCC2 (stereo not given)	none
O=C(NCc1ccco1)c1cc2nc(C3CC3)cc(C(F)(F)F)n2n1	none
CC(C)Cn1c(-c2ccc(C#N)cc2)nc2c1c(=O)[nH]c(=O)n2CC(C)C	none
COc1ccc(-c2nnc(SCC(=O)NCc3ccco3)o2)cc1	CYP2C19 inh 65.0
CCn1c(CC(=O)Nc2ccc(C)c(Cl)c2)nnc1SCC(=O)Nc1nc(C)cs1	CYP2C9 inh 63.3
Cc1ccccc1S(=O)(=O)Cc1ccc(C(=O)N2CCN(c3ccc(F)cc3)CC2)o1	none
CSc1nsc(SCC(=O)Nc2cccc(C(C)=O)c2)n1	CYP2C9 inh 51.2
CSc1nnc(C)c(=O)[nH]1	none (no result: CYP2C19 activ, CYP2C19 inh, CYP2C9 act, CYP2C9 inh)
COc1cccc(-c2noc(-c3cccnc3)n2)c1	none
